# Measurements: PubChem BioAssay (NCI)
# Values joined by “and” are separate entries in the source; they are usually repeats but may differ in a detail not shown here. Identical values can stand only once. The panel holds about 79,000 compounds, 15% with a hit somewhere; the sample as a whole holds those more often. Values without a mark were called inactive. Active and inactive are the calls of the source. No stated cut-off is given here; in the data, active means growth inhibition above about 70%; inactive means the rest.
# What was measured:
# [1] = NCI Yeast Anticancer Drug Screen. Data for the rad52 strain (AID 147);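 further: 0% = growth of vehicle-treated control cultures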; conditions: S. cerevisiae rad52 mutant growth inhibition, hits give high values
# In short: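 Screen used a yeast mutant impaired in DNA repair. After compound exposure, growth was measured. Values reflect inhibition compared with vehicle-treated cells.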
# [2] = NCI Yeast Anticancer Drug Screen. Data for the wt1 strain (AID 149);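 further: 0% = growth of vehicle-treated wt1 cultures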; conditions: S. cerevisiae wt1 strain (SPY 50644) growth inhibition, hits give high values
# In short: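 Yeast wt1 strain exposed to compounds; growth inhibition measured relative to vehicle-treated controls.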
# [3] = NCI Yeast Anticancer Drug Screen. Data for the rad50EPP+ strain (AID 151);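 further: 0% = growth of vehicle-treated control cultures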; conditions: S. cerevisiae rad50 mutant strain, hits give high values
# In short: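 Exposing the rad50EPP+ strain to each compound, growth was compared with vehicle-only cultures to give inhibition.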
# [4] = NCI Yeast Anticancer Drug Screen. Data for the mgt1 strain (AID 153); conditions: S. cerevisiae mgt1 mutant growth inhibition, hits give high values
# In short: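 Genetically defined yeast (mgt1) treated with compound; inhibition of growth expressed against vehicle-treated controls.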
# [5] = NCI Yeast Anticancer Drug Screen. Data for the rad50 strain (AID 155);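 further: 0% = growth of vehicle-only cultures of the same strain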; conditions: S. cerevisiae rad50 strain growth inhibition, hits give high values
# In short: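 Yeast carrying a defined DNA repair defect were exposed to test compounds, and growth was compared with vehicle-treated controls to give percent inhibition.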
# [6] = NCI Yeast Anticancer Drug Screen. Data for the mec2-1 strain (AID 157); conditions: S. cerevisiae mec2-1 strain, hits give high values
# In short: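 Readout is yeast growth inhibition, normalised to vehicle-treated controls, in the mec2-1 strain exposed to compound.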
# [7] = NCI Yeast Anticancer Drug Screen. Data for the rad14 strain (AID 159);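 further: 0% = growth of vehicle-treated control cultures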; conditions: S. cerevisiae rad14 strain growth inhibition, hits give high values
# In short: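 Yeast cells carrying a defined DNA-repair defect were exposed to compounds, and growth inhibition was calculated relative to vehicle-treated control cultures.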
# [8] = NCI Yeast Anticancer Drug Screen. Data for the sgs1 mgt1 strain (AID 161);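 further: 0% = growth of cultures given vehicle only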; conditions: S. cerevisiae sgs1 mgt1 strain, hits give high values
# In short: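 Percent growth inhibition was derived by comparing compound-exposed mutant yeast with vehicle-exposed cultures. The strain carries alterations in DNA damage repair.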
# [9] = NCI Yeast Anticancer Drug Screen. Data for the CLN2oe strain (AID 163);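 further: 0% = growth of vehicle-only control cultures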; conditions: S. cerevisiae CLN2oe strain, hits give high values
# In short: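 Values reflect how much compound exposure reduced yeast growth, referenced to vehicle-exposed cells. Assay organism is a strain with a defined genetic change affecting cell-cycle control.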
# [10] = NCI Yeast Anticancer Drug Screen. Data for the cln2 rad14 strain (AID 165);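 further: 0% = growth equal to vehicle treated cultures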; conditions: S. cerevisiae cln2 rad14 strain, hits give high values
# In short: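 Relative to vehicle controls, growth inhibition of compound-treated cln2 rad14 yeast was recorded.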
# [11] = NCI Yeast Anticancer Drug Screen. Data for the bub3 strain (AID 167); conditions: S. cerevisiae bub3 mutant strain, hits give high values
# In short: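 Compounds were applied to a genetically altered yeast strain carrying a cell-cycle control defect. Growth inhibition was scored against vehicle-treated controls.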
# [12] = NCI Yeast Anticancer Drug Screen. Data for the wt2 strain (AID 169);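 further: 0% = growth of vehicle-treated yeast cultures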; conditions: S. cerevisiae wt2 strain growth inhibition, hits give high values
# In short: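 Values express reduction in yeast growth under compound treatment, referenced to vehicle-treated cells.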
# [13] = NCI Yeast Anticancer Drug Screen. Data for the mlh1 strain (AID 171);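 further: 0% = growth of vehicle-treated control cultures of the same strain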; conditions: S. cerevisiae mlh1 strain growth inhibition, hits give high values
# In short: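 Steps: expose the defined-mutant yeast strain to compound; expose a parallel culture to vehicle; measure growth; express compound effect as inhibition relative to the vehicle culture.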
# [14] = NCI Yeast Anticancer Drug Screen. Data for the sgs1 strain (AID 173);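 further: 0% = growth of vehicle-only control cultures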; conditions: S. cerevisiae sgs1 mutant, hits give high values
# In short: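 Treat defined-mutant yeast with compound; measure growth; calculate inhibition relative to vehicle-treated cells.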
# [15] = NCI Yeast Anticancer Drug Screen. Data for the mlh1 rad18 strain (AID 175); conditions: S. cerevisiae mlh1 rad18 strain growth inhibition, hits give high values
# In short: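 Test agents were incubated with a yeast strain of defined genotype (DNA damage repair defect). Inhibition of growth was derived by comparison with vehicle-exposed cultures.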
# [16] = NCI Yeast Anticancer Drug Screen. Data for the rad18 strain (AID 177); conditions: S. cerevisiae rad18 mutant growth inhibition, hits give high values
# In short: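 A genetically defined yeast mutant impaired in DNA damage repair was treated with test compounds, then its growth was measured against cultures receiving vehicle alone.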
# [17] = at 5.0 µM (retest, dose inferred, filed as 0.5)
# [18] = at 50.0 µM (retest, dose inferred, filed as 5.0)
structure (smiles),measurement,setting,value
Cc1ccc(CC2(OCCN(C)C)CCC(C(C)(C)C)CC2)cc1 (stereo unspecified),growth inhibition,[1]; at 1.2 µM,8%
same,growth inhibition,[1]; at 3.7 µM,3%
same,growth inhibition,[1]; at 11.0 µM,8%
same,growth inhibition,[1]; at 33.0 µM,37%
same,growth inhibition,[1]; at 100.0 µM,98% (active)
same,growth inhibition,[2]; at 1.2 µM,9%
same,growth inhibition,[2]; at 3.7 µM,12%
same,growth inhibition,[2]; at 11.0 µM,-5%
same,growth inhibition,[2]; at 33.0 µM,9%
same,growth inhibition,[2]; at 100.0 µM,99% (active)
same,growth inhibition,[3]; at 1.2 µM,-4%
same,growth inhibition,[3]; at 3.7 µM,-9%
same,growth inhibition,[3]; at 11.0 µM,-3%
same,growth inhibition,[3]; at 33.0 µM,-2%
same,growth inhibition,[3]; at 100.0 µM,97% (active)
same,growth inhibition,[4]; at 1.2 µM,14%
same,growth inhibition,[4]; at 3.7 µM,12%
same,growth inhibition,[4]; at 11.0 µM,21%
same,growth inhibition,[4]; at 33.0 µM,84% (active)
same,growth inhibition,[4]; at 100.0 µM,99% (active)
same,growth inhibition,[5]; at 1.2 µM,-3%
same,growth inhibition,[5]; at 3.7 µM,0%
same,growth inhibition,[5]; [17],13% and 12%
same,growth inhibition,[5]; at 11.0 µM,7%
same,growth inhibition,[5]; at 33.0 µM,64%
same,growth inhibition,[5]; [18],100% (active)
same,growth inhibition,[5]; at 50.0 µM,98.6% (active) and 98.5% (active)
same,growth inhibition,[5]; at 100.0 µM,98% (active)
same,growth inhibition,[6]; at 1.2 µM,-7%
same,growth inhibition,[6]; at 3.7 µM,-11%
same,growth inhibition,[6]; [17],-8% and -7%
same,growth inhibition,[6]; at 11.0 µM,-7%
same,growth inhibition,[6]; at 33.0 µM,43%
same,growth inhibition,[6]; [18],99% (active) and 93% (active)
same,growth inhibition,[6]; at 50.0 µM,98.5% (active) and 99.3% (active)
same,growth inhibition,[6]; at 100.0 µM,99% (active)
same,growth inhibition,[7]; at 1.2 µM,-7%
same,growth inhibition,[7]; at 3.7 µM,-3%
same,growth inhibition,[7]; at 11.0 µM,15%
same,growth inhibition,[7]; at 33.0 µM,92% (active)
same,growth inhibition,[7]; at 100.0 µM,98% (active)
same,growth inhibition,[8]; [17],-5% and -7%
same,growth inhibition,[8]; [18],85% (active) and 91% (active)
same,growth inhibition,[8]; at 50.0 µM,98.7% (active) and 99.4% (active)
same,growth inhibition,[9]; at 1.2 µM,-23%
same,growth inhibition,[9]; at 3.7 µM,-18%
same,growth inhibition,[9]; at 11.0 µM,-11%
same,growth inhibition,[9]; at 33.0 µM,42%
same,growth inhibition,[9]; at 100.0 µM,98% (active)
same,growth inhibition,[10]; [17],20% and 10%
same,growth inhibition,[10]; [18],89% (active) and 76% (active)
same,growth inhibition,[10]; at 50.0 µM,99.2% (active) and 99.5% (active)
same,growth inhibition,[11]; at 1.2 µM,-23%
same,growth inhibition,[11]; at 3.7 µM,-24%
same,growth inhibition,[11]; [17],11% and 7%
same,growth inhibition,[11]; at 11.0 µM,-11%
same,growth inhibition,[11]; at 33.0 µM,6%
same,growth inhibition,[11]; [18],99% (active)
same,growth inhibition,[11]; at 50.0 µM,87.5% (active) and 99.2% (active)
same,growth inhibition,[11]; at 100.0 µM,98% (active)
same,growth inhibition,[12]; at 1.2 µM,-19%
same,growth inhibition,[12]; at 3.7 µM,-8%
same,growth inhibition,[12]; at 11.0 µM,-16%
same,growth inhibition,[12]; at 33.0 µM,36%
same,growth inhibition,[12]; at 100.0 µM,99% (active)
same,growth inhibition,[13]; at 1.2 µM,3%
same,growth inhibition,[13]; at 3.7 µM,-1%
same,growth inhibition,[13]; at 11.0 µM,13%
same,growth inhibition,[13]; at 33.0 µM,85% (active)
same,growth inhibition,[13]; at 100.0 µM,98% (active)
same,growth inhibition,[14]; at 1.2 µM,24%
same,growth inhibition,[14]; at 3.7 µM,26%
same,growth inhibition,[14]; at 11.0 µM,41%
same,growth inhibition,[14]; at 33.0 µM,82% (active)
same,growth inhibition,[14]; at 100.0 µM,99% (active)
same,growth inhibition,[15]; [17],9% and 10%
same,growth inhibition,[15]; [18],100% (active) and 99% (active)
same,growth inhibition,[15]; at 50.0 µM,99.5% (active) and 99.4% (active)
Cc1ccc(NC(=O)/C(CC2N=c3c(ccc4c(O)c5ccccc5c(O)c34)=NC2O)=N/NC(C)(C)C)cc1 (stereo unspecified),growth inhibition,[1]; at 1.2 µM,7%
same,growth inhibition,[1]; at 3.7 µM,9%
same,growth inhibition,[1]; at 11.0 µM,33%
same,growth inhibition,[1]; at 33.0 µM,49%
same,growth inhibition,[1]; at 100.0 µM,61%
same,growth inhibition,[2]; at 1.2 µM,-19%
same,growth inhibition,[2]; at 3.7 µM,2%
same,growth inhibition,[2]; at 11.0 µM,-2%
same,growth inhibition,[2]; at 33.0 µM,8%
same,growth inhibition,[2]; at 100.0 µM,-6%
same,growth inhibition,[3]; at 1.2 µM,16%
same,growth inhibition,[3]; at 3.7 µM,34%
same,growth inhibition,[3]; at 11.0 µM,44%
same,growth inhibition,[3]; at 33.0 µM,50%
same,growth inhibition,[3]; at 100.0 µM,54%
same,growth inhibition,[4]; at 1.2 µM,16%
same,growth inhibition,[4]; at 3.7 µM,5%
same,growth inhibition,[4]; at 11.0 µM,-1%
same,growth inhibition,[4]; at 33.0 µM,22%
same,growth inhibition,[4]; at 100.0 µM,22%
same,growth inhibition,[5]; at 1.2 µM,17%
same,growth inhibition,[5]; at 3.7 µM,23%
same,growth inhibition,[5]; [17],-3%
same,growth inhibition,[5]; at 11.0 µM,30%
same,growth inhibition,[5]; at 33.0 µM,54%
same,growth inhibition,[5]; [18],65%
same,growth inhibition,[5]; at 50.0 µM,77.6% (active)
same,growth inhibition,[5]; at 100.0 µM,65%
same,growth inhibition,[6]; at 1.2 µM,15%
same,growth inhibition,[6]; at 3.7 µM,18%
same,growth inhibition,[6]; [17],13%
same,growth inhibition,[6]; at 11.0 µM,38%
same,growth inhibition,[6]; at 33.0 µM,44%
same,growth inhibition,[6]; [18],25%
same,growth inhibition,[6]; at 50.0 µM,1.25%
same,growth inhibition,[6]; at 100.0 µM,35%
same,growth inhibition,[7]; at 1.2 µM,9%
same,growth inhibition,[7]; at 3.7 µM,-9%
same,growth inhibition,[7]; at 11.0 µM,-10%
same,growth inhibition,[7]; at 33.0 µM,0%
same,growth inhibition,[7]; at 100.0 µM,1%
same,growth inhibition,[8]; [17],-7%
same,growth inhibition,[8]; [18],2%
same,growth inhibition,[8]; at 50.0 µM,-0.2%
same,growth inhibition,[9]; at 1.2 µM,-5%
same,growth inhibition,[9]; at 3.7 µM,-2%
same,growth inhibition,[9]; at 11.0 µM,3%
same,growth inhibition,[9]; at 33.0 µM,0%
same,growth inhibition,[9]; at 100.0 µM,1%
same,growth inhibition,[10]; [17],-25%
same,growth inhibition,[10]; [18],-3%
same,growth inhibition,[10]; at 50.0 µM,-19.9%
same,growth inhibition,[11]; at 1.2 µM,-3%
same,growth inhibition,[11]; at 3.7 µM,-2%
same,growth inhibition,[11]; [17],3%
same,growth inhibition,[11]; at 11.0 µM,-1%
same,growth inhibition,[11]; at 33.0 µM,1%
same,growth inhibition,[11]; [18],17%
same,growth inhibition,[11]; at 50.0 µM,33.6%
same,growth inhibition,[11]; at 100.0 µM,-1%
same,growth inhibition,[12]; at 1.2 µM,0%
same,growth inhibition,[12]; at 3.7 µM,1%
same,growth inhibition,[12]; at 11.0 µM,4%
same,growth inhibition,[12]; at 33.0 µM,5%
same,growth inhibition,[12]; at 100.0 µM,7%
same,growth inhibition,[13]; at 1.2 µM,7%
same,growth inhibition,[13]; at 3.7 µM,16%
same,growth inhibition,[13]; at 11.0 µM,10%
same,growth inhibition,[13]; at 33.0 µM,28%
same,growth inhibition,[13]; at 100.0 µM,16%
same,growth inhibition,[14]; at 1.2 µM,3%
same,growth inhibition,[14]; at 3.7 µM,4%
same,growth inhibition,[14]; at 11.0 µM,2%
same,growth inhibition,[14]; at 33.0 µM,1%
same,growth inhibition,[14]; at 100.0 µM,1%
same,growth inhibition,[15]; [17],3%
same,growth inhibition,[15]; [18],32%
same,growth inhibition,[15]; at 50.0 µM,27.4%
same,growth inhibition,[16]; at 1.2 µM,-4%
same,growth inhibition,[16]; at 3.7 µM,12%
same,growth inhibition,[16]; at 11.0 µM,20%
same,growth inhibition,[16]; at 33.0 µM,40%
same,growth inhibition,[16]; at 100.0 µM,18%
